Assay [1] in a line: NCI Yeast Anticancer Drug Screen. Data for the rad50 strain (AID 155).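 Also: 0% = growth of vehicle-only cultures of the same strain.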 The conditions noted are these: S. cerevisiae rad50 strain growth inhibition, active compounds read high; at 50.0 µM unless noted. The method in brief: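 Growth of the mutant yeast was measured after compound exposure and referenced to vehicle-treated cultures.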
Assay [2] in a line: NCI Yeast Anticancer Drug Screen. Data for the mec2-1 strain (AID 157). The conditions noted are these: S. cerevisiae mec2-1 strain, active compounds read high; at 50.0 µM unless noted. The method in brief:
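Readout is yeast growth inhibition, normalised to vehicle-treated controls, in the mec2-1 strain exposed to compound.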

Assay [3] can be described thus: NCI Yeast Anticancer Drug Screen. Data for the sgs1 mgt1 strain (AID 161).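 Also: 0% = growth of cultures given vehicle only.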 The conditions noted are these: S. cerevisiae sgs1 mgt1 strain, active compounds read high; at 50.0 µM unless noted. The procedure, abridged:
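Yeast cells carrying a defined DNA-repair defect were exposed to test compounds. Growth inhibition was measured relative to vehicle-treated controls.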

The nature of assay [4]: NCI Yeast Anticancer Drug Screen. Data for the cln2 rad14 strain (AID 165).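 Also: 0% = growth equal to vehicle treated cultures.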 The conditions noted are these: S. cerevisiae cln2 rad14 strain, active compounds read high; at 50.0 µM unless noted. The procedure, abridged: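 Relative to vehicle controls, growth inhibition of compound-treated cln2 rad14 yeast was recorded.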
Assay [5] is described as follows: NCI Yeast Anticancer Drug Screen. Data for the bub3 strain (AID 167). Conditions: S. cerevisiae bub3 mutant strain, active compounds read high; at 50.0 µM unless noted. The method in brief:
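Whole-cell yeast assay. The mutant strain was incubated with compounds, and growth inhibition was determined by comparison with vehicle-treated cells.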

Assay [6] can be described thus: NCI Yeast Anticancer Drug Screen. Data for the mlh1 rad18 strain (AID 175). Conditions: S. cerevisiae mlh1 rad18 strain growth inhibition, active compounds read high; at 50.0 µM unless noted. The method in brief: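 Test agents were incubated with a yeast strain of defined genotype (DNA damage repair defect). Inhibition of growth was derived by comparison with vehicle-exposed cultures.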

In PubChem BioAssay (NCI) one finds growth inhibition data, which are given here for 37 compounds.

Several values for one entry are separate records, joined by “and”; a condition that tells them apart may be missing. Identical values can stand only once. About 79,000 compounds went through this panel and 15% of them were active in at least one assay; those are over-represented in the sample as a whole. Values without a mark were called inactive. Activity calls are given as the source filed them. Rule as the data show it: active = growth inhibition above about 70%; inactive = the rest.

As for `CSC(=N)N`, the growth inhibition in assay [1] was -8.55% and -15.6%; in assay [2], -18.2% and -17.4%; in assay [3], -52.2%; in assay [4] it was -46%; in assay [5] it was 1.45%; in assay [6] it was -2.95% and -29.8%.
With `CCCCCCCCCCCCCCCCCn1nnnc1N`, the growth inhibition is -8.3% in assay [1]; 11.6% in assay [2]; -7.3% in assay [3]; -9.95% in assay [4]; -12.3% in assay [5]; -11.4% in assay [6].
`CCCCOC(=O)C(C)OC(=O)C(C)Oc1cc(Cl)c(Cl)cc1Cl` (configuration not stated): the growth inhibition in assay [1] is -1.65%; in assay [2], -3.95%; in assay [3], 0.3%; in assay [4], 16.9%; in assay [5] it was 3.9%; in assay [6], -0.8%.
In the case of `C=C(COc1ccc(OC)cc1)C(C)(C)C`, the growth inhibition was 18.9% in assay [1]; 13.3% in assay [2]; -17.4% in assay [3]; -14.4% in assay [4]; 14.7% in assay [5]; -19.5% in assay [6].
As to `COc1ccc(/C=C2\CN(CCCC(=O)O)C(=O)C2=O)cc1`, the growth inhibition in assay [1] was 3.6%; in assay [2], -7.5%; in assay [3], 0%; in assay [4], -6.45%; in assay [5], 4.1%; in assay [6], -16.7%.
For `COc1cccc(N(CN2CC=CC2=O)C(C)=O)c1`, the growth inhibition in assay [1] is -1.65%; in assay [2] it was 6.3%; in assay [3], 10.6%; in assay [4] it was 18.6%; in assay [5], -16.8%; in assay [6], -44.3%.
On to `CCOC(=O)COc1cc2c(cc1C(CC)c1ccc(OC)cc1)OCO2` (configuration not stated), for which the growth inhibition in assay [1] was -14.9%; in assay [2], -17.6%; in assay [3], -12.1%; in assay [4], -20.1%; in assay [5] it was 16.4%; in assay [6], -9.5%.
For `FC(F)(F)c1ccc(C2=CCCCC2)cc1`, the growth inhibition is 24.1% in assay [1]; 6.45% in assay [2]; 4.45% in assay [3]; 24.5% in assay [4]; -18.6% in assay [5]; 13.2% in assay [6].
As for `O=c1oc(-c2ccc([N+](=O)[O-])cc2)nc2cc(Cl)ccc12`, the growth inhibition is 17.8% in assay [1]; 9.15% in assay [2]; 44.7% in assay [3]; 8.85% in assay [4]; 44.9% in assay [5]; 18.6% in assay [6].
In the case of `CC(C)C1CCC2C(CCC3C(C)(C(=O)O)CCCC23C)C1` (configuration not stated), the growth inhibition was -2.35% in assay [1]; 14.1% in assay [2]; -0.85% in assay [3]; 21% in assay [4]; -12.8% in assay [5]; 25.2% in assay [6].
Consider `O=C(O)C1(O)CCCCC1`, for which the growth inhibition in assay [1] was -4.85% and 6.9%; in assay [2], -2.45% and 9%; in assay [3] it was -7.35% and -1.65%; in assay [4] it was -21.2% and 16.4%; in assay [5], -7.2% and 19.6%; in assay [6], 6.65% and -7.05%.
With `CCCCCCCCCC(=O)N1CCCC(C)C1` (configuration not stated), the growth inhibition in assay [1] is 99.5% (active); in assay [2] it was 99.7% (active); in assay [3], 99.6% (active); in assay [4] it was 98.7% (active); in assay [5] it was 99.2% (active); in assay [6] it was 99.5% (active).
Turning to `CC1(C)N=C(C(N)=O)c2ncn(Cc3ccccc3)c2N1`, the growth inhibition in assay [1] was -29%; in assay [2], -32.6%; in assay [3], -23.6%; in assay [4] it was 18.4%; in assay [5], -8.1%; in assay [6], -6.9%.
For the compound `CCc1cc(C)c(C)cc1O`, the growth inhibition is -28.8% in assay [1]; -31.6% in assay [2]; -38.9% in assay [3]; 0.5% in assay [4]; -24.9% in assay [5]; -22.4% in assay [6].
Consider `CCCCCCCCCOCC(=O)O`, for which the growth inhibition in assay [1] was 34.4%; in assay [2], 5.55%; in assay [3] it was 7.5%; in assay [4], 3.15%; in assay [5] it was 2.3%; in assay [6], 6.4%.
As to `CC(C)OC(=O)Oc1cccc(OC(=O)OC(C)C)c1`, the growth inhibition in assay [1] was 3.15%; in assay [2], -28.8%; in assay [3], 2.15%; in assay [4], 6.95%; in assay [5], 8.5%; in assay [6], 9.3%.
Consider `CC(=O)N(C)c1ccc(NC(=O)C2CCCCC2C(=O)O)cc1` (configuration not stated), for which the growth inhibition in assay [1] is 6.95%; in assay [2], 8.6%; in assay [3], 6.2%; in assay [4] it was 3.65%; in assay [5] it was 22.2%; in assay [6], -14.2%.
As for `CC1=NN(C(=O)c2ccccc2O)C(=O)/C1=C/c1ccccc1O`, the growth inhibition in assay [1] was -29.1%; in assay [2] it was -11.8%; in assay [3], -14.8%; in assay [4], -9.7%; in assay [5] it was -39.5%; in assay [6], -24.6%.
As for `CCOC(=O)c1ccc(N(CCO)CCO)cc1`, the growth inhibition in assay [1] is 3.45%; in assay [2], 12.4%; in assay [3], 5.45%; in assay [4], -94.2%; in assay [5], 32.5%; in assay [6], 13.7%.
Take `CCN(CC)CC(=O)Nc1cc(Cl)ccc1OC`: the growth inhibition was -4% in assay [1]; -19.8% in assay [2]; -5.75% in assay [3]; -35.3% in assay [4]; 8.9% in assay [5]; -6.25% in assay [6].
With `CC(C)OC(=O)CCC(N)C(=O)O` (configuration not stated), the growth inhibition is 2.95% in assay [1]; 0.6% in assay [2]; 1.85% in assay [3]; -4.8% in assay [4]; 2.55% in assay [5]; 0.1% in assay [6].
With `C=CCCn1nc(-c2ccccc2)oc1=O`, the growth inhibition in assay [1] was -8.35%; in assay [2] it was -28.5%; in assay [3] it was -19.2%; in assay [4], -2.75%; in assay [5] it was -26.9%; in assay [6], 6.1%.
Regarding `O=C1NN(C(=O)c2ccccc2)C(c2ccccc2[N+](=O)[O-])c2c1c1ccccc1n2C(=O)c1ccccc1` (configuration not stated), the growth inhibition in assay [1] is 28.9%; in assay [2] it was 5.65%; in assay [3], 5.2%; in assay [4] it was -23.4%; in assay [5] it was -4.05%; in assay [6] it was 14.9%.
In the case of `CCOC(=O)C1=CC(C(=O)OCC)=C2C=CC=C3C=CC=C1N32`, the growth inhibition in assay [1] is 7.75%; in assay [2], 8.7%; in assay [3] it was 25.9%; in assay [4], -1.65%; in assay [5] it was -18%; in assay [6] it was -2.95%.
Turning to `COc1ccc(C(=O)O)c(Cc2ccc3ccccc3c2)c1`, the growth inhibition is 0.4% in assay [1]; -4.7% in assay [2]; 4.3% in assay [3]; 10% in assay [4]; -5.95% in assay [5]; 36% in assay [6].
On to `CCOC(=O)c1c(C(=O)OCC)c2cccn2c2c1cnn2-c1ccccc1`, for which the growth inhibition in assay [1] is -0.85%; in assay [2], 1.65%; in assay [3], 5.1%; in assay [4] it was 5.55%; in assay [5], -20.8%; in assay [6] it was -2.55%.
Turning to `CCOC(=O)c1sc(N)nc1N1CCCC1`, the growth inhibition in assay [1] was 1.65%; in assay [2] it was -23.9%; in assay [3], -9.65%; in assay [4], 10.1%; in assay [5] it was 7%; in assay [6], -2.25%.
Consider `Oc1ccc(Br)cc1/C=N/N1CCN(/N=C/c2cc(Br)ccc2O)CC1`, for which the growth inhibition in assay [1] is 22.9%; in assay [2], 6.2%; in assay [3], 35.2%; in assay [4] it was 14.9%; in assay [5] it was 1.7%; in assay [6], 25.1%.
Take `CC1([N+](=O)[O-])COC(Cc2ccccc2)OC1` (configuration not stated): the growth inhibition in assay [1] is -7.7%; in assay [2], -4%; in assay [3], -16.9%; in assay [4] it was -17.3%; in assay [5], -18%; in assay [6], -5%.
For `CC(=O)c1cccc(N=NN(C)C)c1`, the growth inhibition was 41% in assay [1]; 36.5% in assay [2]; 58% in assay [3]; 6.35% in assay [4]; 40.2% in assay [5]; 46.8% in assay [6].
As to `Oc1ccccc1C1CCCC1`, the growth inhibition in assay [1] is 5.55%; in assay [2], -10%; in assay [3], -4.75%; in assay [4], 3.7%; in assay [5] it was 0.25%; in assay [6], -2.45%.
With `O=C1C2CCC2C(=O)N1c1ccc2ccccc2c1` (configuration not stated), the growth inhibition in assay [1] was -38.5%; in assay [2], -1%; in assay [3], 0.35%; in assay [4] it was -17.9%; in assay [5], 12.6%; in assay [6], 6.75%.
Regarding `Cc1ccc(-c2c(C)c(-c3ccccc3)c(-c3ccccc3)c(C)c2-c2ccccc2)cc1C`, the growth inhibition in assay [1] was 63.3%; in assay [2], 77.3% (active); in assay [3], 25.8%; in assay [4] it was 82% (active); in assay [5], 97.5% (active); in assay [6], 65%.
For the compound `CC(=O)CC(=O)ON(C)C(=O)Cc1ccccc1`, the growth inhibition is 29.6% in assay [1]; 15.2% in assay [2]; -2.75% in assay [3]; -4.4% in assay [4]; -6.1% in assay [5]; -8.35% in assay [6].
Regarding `Cc1ccc(Nc2nc(-c3ccc(-c4ccc([N+](=O)[O-])cc4)o3)cs2)cc1`, the growth inhibition is 20.5% in assay [1]; 19.5% in assay [2]; 31.8% in assay [3]; 31.5% in assay [4]; 28.7% in assay [5]; 44% in assay [6].
For `CCN(CC)CCN=Cc1ccccc1OC`, the growth inhibition in assay [1] was 15.9%; in assay [2], -29.5%; in assay [3] it was -3.85%; in assay [4], 3.15%; in assay [5], 11.3%; in assay [6] it was 15.2%.
Turning to `N#Cc1sc2c(c1OC(=O)c1cccs1)c(=O)n(-c1ccccc1)c(=S)n2-c1ccccc1`, the growth inhibition in assay [1] was 3.1%; in assay [2] it was 10.4%; in assay [3], 17.2%; in assay [4], -5.55%; in assay [5], 25.8%; in assay [6], 15.2%.
